Reference: PubChem BioAssay (Tox21)
Records with an inconclusive call do not appear. Where a call stands in place of a potency, no number is given. Calls of active or inactive are those of the source. Unless noted, calls follow the shape of the full dose curve.

Experiments:
[1] = Nuclear factor erythroid 2-related factor 2/antioxidant responsive element (Nrf2/ARE) small molecule agonists: qHTS cell viability counter screen in human keratinocytes (AID 1919968; active = well fitted curve in the direction sought with a large enough effect in the repeat runs; an effect the other way counts as inactive or inconclusive; also: nearly all actives have a fitted effect of over 55% in size)
Procedure, shortened: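 Seed 1,500 KeratinoSens cells per well, then incubate 5 h at 37 C/5% CO2. Add compounds in DMSO and incubate 23 h. Add CellTiter-Fluor, wait 1 h and read fluorescence.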

[2] = Nuclear factor erythroid 2-related factor 2/antioxidant responsive element (Nrf2/ARE) small molecule agonists: luciferase reporter gene qHTS assay in human keratinocytes (AID 1919969); also: nearly all actives have a fitted effect of over 35% in size; also: potency is read from the fitted curve at half-maximal effect
[3] = target: Gonadotropin-releasing hormone receptor (Homo sapiens) (UniProt P30968); test: Human gonadotropin-releasing hormone receptor (GnRHR) small molecule agonists, calcium flux assay in GnRHR-HEK293 cells (AID 1920063); also: nearly all actives have a fitted effect of over 35% in size
Procedure, shortened: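 Cells: HEK293 stably expressing human GnRHR. Steps: overnight (18 h) culture, 1 h calcium dye loading at 37 C, compound addition, kinetic fluorescence read at 480/540 nm. Each compound tested at 15 concentrations in triplicate.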

[4] = target: KiSS-1 receptor (Homo sapiens) (UniProt Q969F8); test: Human kisspeptin (KISS1R) small molecule agonists, calcium flux assay in KISS1R-HEK293 cells (AID 1920064; active = well fitted curve in the direction sought with a large enough effect in the repeat runs; an effect the other way counts as inactive or inconclusive)
Procedure, shortened: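 Cells plated and incubated 18 h; dye added, 1 h at 37 C; compounds in DMSO pinned in; signal read at 480/540 nm every second for 3 min. Each compound tested at 15 concentrations in triplicate.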

[5] = G protein-coupled receptor (GPCR) small molecule agonists, calcium flux assay: HEK293 wild type cell line counter screen (AID 1920065)
Procedure, shortened: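 Counter-screen of the Tox21 10K library for non-specific calcium release: dye-loaded cells received compounds in DMSO and were monitored by kinetic fluorescence (480/540 nm, 3 min). Fifteen concentrations, run in triplicate.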

[6] = p53 small molecule agonists, cell-based qHTS assay with human liver microsomes (AID 1963577)
Procedure, shortened: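 Fluorescence of the beta-lactamase reporter in p53RE-bla cells, detected with LiveBLAzer substrate (2 h, room temperature, dark), served as the read-out after 16 h compound exposure at 37 C with human liver microsomes and NADPH, each 0.5 mg/mL final.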

[7] = p53 small molecule agonists, cell-based qHTS assay with rat liver microsomes (AID 1963578)
Procedure, shortened: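 Cells carrying a p53 response element–beta-lactamase reporter were plated and rested 5 h, then dosed with compound in DMSO plus rat liver microsomes and NADPH, each at 0.5 mg/mL final. After 16 h at 37 C, LiveBLAzer substrate was added for 2 h.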

[8] = p53 small molecule agonists, cell-based qHTS assay with human liver microsomes: qHTS cell viability counter screen (AID 1963579); also: nearly all actives have a fitted effect of over 45% in size
Procedure, shortened: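 Cytotoxicity counter screen: p53RE-bla, 4,000 cells/well; 5 h settle, 37 C/5% CO2; cpd + HLM 0.5 mg/mL + NADPH 0.5 mg/mL (final); 16 h, 37 C; CellTiter-Glo, 30 min RT, luminescence.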

[9] = p53 small molecule agonists, cell-based qHTS assay with rat liver microsomes: qHTS cell viability counter screen (AID 1963580); also: nearly all actives have a fitted effect of over 45% in size
Procedure, shortened: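 Intracellular ATP, by CellTiter-Glo luminescence, defines viability. HCT-116 p53RE-bla cells, 4,000 per well, were compound-treated in the presence of rat liver microsomes and NADPH for 16 h at 37 C.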

[10] = p53 small molecule agonists, cell-based qHTS assay: qHTS cell viability counter screen (AID 1963581); also: nearly all actives have a fitted effect of over 45% in size
Procedure, shortened: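 Cells: HCT-116 with p53 response element-driven beta-lactamase. Treatment: 16 h, 37 C, compounds in DMSO. Read: CellTiter-Glo luminescence after 30 min RT.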

[11] = p53 small molecule agonists, cell-based qHTS assay (AID 1963582; active = well fitted activation curve with a large enough effect in the signal ratio in the repeat runs, not every such curve was filed as active; the % refers to the signal ratio; also: potency is read from the fitted curve at half-maximal effect)
Procedure, shortened: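 Quantitative HTS in p53RE-bla cells: after a 5 h settling period, compounds delivered in DMSO were left on cells for 16 h at 37 C, and reporter induction was measured as fluorescence following 2 h substrate loading.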

[12] = target: 5-hydroxytryptamine receptor 2A (Homo sapiens) (UniProt P28223); test: 5-hydroxytryptamine receptor 2A (HTR2A) small molecule antagonists, cell-based qHTS assay (AID 1963586); also: nearly all actives have a fitted effect of over 45% in size
Procedure, shortened: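 Antagonist-mode intracellular calcium assay: DOI (4 nM) added after 5 min compound pre-incubation at room temperature to dye-loaded HTR2A-CHO cells. Fluorescence followed for 3 min, sampled every second.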

[13] = target: 5-hydroxytryptamine receptor 2A (Homo sapiens) (UniProt P28223); test: 5-hydroxytryptamine receptor 2A (HTR2A) small molecule agonists, cell-based qHTS assay (AID 1963587); also: nearly all actives have a fitted effect of over 30% in size
Procedure, shortened: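 Kinetic calcium-flux fluorescence (2 min, 1 sec intervals) after compound addition in agonist mode. HTR2A-CHO cells were cultured 18 h, then dye-loaded 1 h at 37 C.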

[14] = target: Muscarinic acetylcholine receptor M1 (Homo sapiens) (UniProt P11229); test: Cholinergic receptor muscarinic 1 (CHRM1) small molecule antagonists, cell-based qHTS assay (AID 1963588); also: nearly all actives have a fitted effect of over 40% in size
Procedure, shortened: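 CHRM1-CHO calcium-flux assay, antagonist mode. Cells were seeded 18 h, dye-loaded 1 h at 37 C and given compound for 5 min at RT, then acetylcholine was added at 50nM. FDSS fluorescence was read 3 min; 15 concentrations, three runs.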

[15] = target: Muscarinic acetylcholine receptor M1 (Homo sapiens) (UniProt P11229); test: Cholinergic receptor muscarinic 1 (CHRM1) small molecule agonists, cell-based qHTS assay (AID 1963589); also: nearly all actives have a fitted effect of over 35% in size
Procedure, shortened: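 Agonist-mode qHTS in CHO cells stably carrying human muscarinic M1. Intracellular calcium is tracked by fluorescence every second after compound transfer; each compound runs at 15 concentrations in three independent runs.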

[16] = cAMP Responsive Elements (CRE) small molecule agonists, cell-based qHTS assay (AID 1963590)
Procedure, shortened: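 Agonist mode qHTS in CRE-bla HEK 293T cells: compounds dosed from DMSO for 3 h at 37 C/5% CO2, followed by LiveBLAzer B/G FRET substrate for 2 h at room temperature.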

[17] = cAMP Responsive Elements (CRE) small molecule antagonists, cell-based qHTS assay (AID 1963591; active = well fitted inhibition curve with a large enough effect in the signal ratio in the repeat runs, not every such curve was filed as active; the % refers to the signal ratio)
Procedure, shortened: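 Antagonist mode: test compounds are co-incubated with the adenylyl cyclase activator NKH477 (0.25 uM final) on CRE-bla HEK293T cells for 3 h at 37 °C, followed by LiveBLAzer substrate loading.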

[18] = target: Beta-2 adrenergic receptor (Homo sapiens) (UniProt P07550); test: Adrenergic beta2 receptor (ADRB2) small molecule antagonists, cell-based qHTS assay (AID 1963592); also: series mostly up to about 92 µM; nearly all actives have a fitted effect of over 50% in size
Procedure, shortened: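 Cells (CHO, stable ADRB2 overexpression) incubated 18-20hr at 37C; compounds added from DMSO; agonist mix (1nM isoproterenol, 100uM IBMX, 25uM Ro-20-1724) added; 0.5hr RT; d2-cAMP and anti-cAMP-cryptate added; 1hr RT; 665/615 nm read.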

[19] = target: D(2) dopamine receptor (Homo sapiens) (UniProt P14416); test: Dopamine D2 receptor (DRD2) small molecule antagonists, cell-based qHTS assay (AID 1963595; active = well fitted inhibition curve with a large enough effect in the signal ratio in the repeat runs, with a control signal flat; the % refers to the signal ratio)
Procedure, shortened: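 Antagonism was scored as restored cAMP in HEK293-DRD2 cells. These cells were stimulated with 200 nM NKH477 and 12 nM quinpirole for 30 min at room temperature, in the presence of 0.1 mM Ro20-1724.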

[20] = target: D(2) dopamine receptor (Homo sapiens) (UniProt P14416); test: Dopamine D2 receptor (DRD2) small molecule agonists, cell-based qHTS assay (AID 1963594); also: nearly all actives have a fitted effect of over 35% in size
Procedure, shortened: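 cAMP accumulation in DRD2-HEK293 cells measured by HTRF after 1 h detection; compounds added 10 min before NKH477 (200nM […]) forskolin-analogue stimulation, 30 min at room temperature, with Ro20-1724 present at 0.1 mM final.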

KiSS-1 receptor (Homo sapiens), sequence (Q969F8 whole entry, looked up): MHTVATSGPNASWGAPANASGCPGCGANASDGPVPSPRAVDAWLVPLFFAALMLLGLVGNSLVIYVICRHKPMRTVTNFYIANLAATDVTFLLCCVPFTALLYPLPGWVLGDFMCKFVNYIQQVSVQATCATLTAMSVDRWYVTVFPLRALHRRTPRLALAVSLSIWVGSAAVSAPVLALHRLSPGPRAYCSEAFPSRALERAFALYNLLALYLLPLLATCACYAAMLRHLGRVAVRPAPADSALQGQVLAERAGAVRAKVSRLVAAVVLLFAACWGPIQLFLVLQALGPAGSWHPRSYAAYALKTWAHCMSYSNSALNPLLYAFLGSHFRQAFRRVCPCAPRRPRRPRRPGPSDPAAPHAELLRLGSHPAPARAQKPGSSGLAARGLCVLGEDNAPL
Gonadotropin-releasing hormone receptor (Homo sapiens), sequence (P30968 whole entry, looked up): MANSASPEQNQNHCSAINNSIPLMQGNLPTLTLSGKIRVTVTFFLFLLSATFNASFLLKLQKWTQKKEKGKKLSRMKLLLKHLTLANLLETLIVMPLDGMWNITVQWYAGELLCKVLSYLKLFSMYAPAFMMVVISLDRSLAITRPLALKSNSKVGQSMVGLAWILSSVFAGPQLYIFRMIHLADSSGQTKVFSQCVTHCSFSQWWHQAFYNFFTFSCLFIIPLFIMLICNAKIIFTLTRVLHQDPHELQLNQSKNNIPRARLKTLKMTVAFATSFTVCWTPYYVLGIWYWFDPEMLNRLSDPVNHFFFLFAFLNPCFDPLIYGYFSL
Beta-2 adrenergic receptor (Homo sapiens), sequence (P07550 whole entry, looked up): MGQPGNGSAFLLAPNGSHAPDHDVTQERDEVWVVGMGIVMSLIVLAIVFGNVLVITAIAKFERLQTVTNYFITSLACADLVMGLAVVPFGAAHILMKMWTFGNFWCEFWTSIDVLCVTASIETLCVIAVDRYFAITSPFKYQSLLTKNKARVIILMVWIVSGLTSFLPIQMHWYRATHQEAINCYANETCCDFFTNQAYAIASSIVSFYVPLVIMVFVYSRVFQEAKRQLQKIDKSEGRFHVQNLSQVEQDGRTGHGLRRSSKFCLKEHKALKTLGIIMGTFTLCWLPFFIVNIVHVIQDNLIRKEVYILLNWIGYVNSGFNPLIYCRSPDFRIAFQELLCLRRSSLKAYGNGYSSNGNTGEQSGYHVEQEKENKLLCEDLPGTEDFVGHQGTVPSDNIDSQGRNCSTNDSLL
Muscarinic acetylcholine receptor M1 (Homo sapiens), sequence (P11229 whole entry, looked up): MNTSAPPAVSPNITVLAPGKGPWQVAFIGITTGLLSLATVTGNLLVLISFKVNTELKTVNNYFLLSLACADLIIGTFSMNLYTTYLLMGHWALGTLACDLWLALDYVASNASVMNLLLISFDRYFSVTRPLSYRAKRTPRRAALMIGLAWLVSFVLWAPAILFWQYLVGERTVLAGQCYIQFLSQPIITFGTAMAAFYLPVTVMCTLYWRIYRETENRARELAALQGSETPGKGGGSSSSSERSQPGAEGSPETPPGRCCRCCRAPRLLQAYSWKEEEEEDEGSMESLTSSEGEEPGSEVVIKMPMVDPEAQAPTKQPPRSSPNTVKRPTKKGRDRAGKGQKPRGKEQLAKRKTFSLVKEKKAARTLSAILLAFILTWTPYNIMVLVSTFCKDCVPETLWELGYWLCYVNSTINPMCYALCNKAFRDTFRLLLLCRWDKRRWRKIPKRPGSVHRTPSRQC
D(2) dopamine receptor (Homo sapiens), sequence (P14416 whole entry, looked up): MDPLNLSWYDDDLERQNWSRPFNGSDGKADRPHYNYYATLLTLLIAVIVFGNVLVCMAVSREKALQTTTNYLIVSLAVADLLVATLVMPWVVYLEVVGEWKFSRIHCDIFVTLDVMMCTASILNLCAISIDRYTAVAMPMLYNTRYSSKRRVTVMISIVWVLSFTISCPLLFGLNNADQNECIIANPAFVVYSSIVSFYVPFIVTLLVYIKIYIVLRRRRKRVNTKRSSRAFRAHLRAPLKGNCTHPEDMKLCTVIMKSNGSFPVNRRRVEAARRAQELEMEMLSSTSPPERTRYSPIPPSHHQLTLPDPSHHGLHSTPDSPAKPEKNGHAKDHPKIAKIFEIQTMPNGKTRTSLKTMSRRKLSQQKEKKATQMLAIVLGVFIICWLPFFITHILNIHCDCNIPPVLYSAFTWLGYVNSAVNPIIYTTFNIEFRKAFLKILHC
5-hydroxytryptamine receptor 2A (Homo sapiens), sequence (P28223 whole entry, looked up): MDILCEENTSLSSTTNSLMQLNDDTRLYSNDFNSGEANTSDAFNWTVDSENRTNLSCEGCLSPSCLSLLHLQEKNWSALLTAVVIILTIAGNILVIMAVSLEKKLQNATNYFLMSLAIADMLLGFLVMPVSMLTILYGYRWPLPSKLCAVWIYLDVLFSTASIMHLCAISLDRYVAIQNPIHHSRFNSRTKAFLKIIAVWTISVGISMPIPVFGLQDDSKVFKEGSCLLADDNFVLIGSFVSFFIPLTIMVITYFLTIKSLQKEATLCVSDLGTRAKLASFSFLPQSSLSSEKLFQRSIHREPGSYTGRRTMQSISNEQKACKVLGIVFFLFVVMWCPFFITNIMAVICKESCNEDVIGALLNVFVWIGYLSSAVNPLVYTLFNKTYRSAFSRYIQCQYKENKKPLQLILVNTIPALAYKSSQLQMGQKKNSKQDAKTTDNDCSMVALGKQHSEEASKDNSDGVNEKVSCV

Structure (SMILES)	Potency [1]	Potency [2]	Potency [3]	outcome [4]	outcome [5]	Potency [6]	Potency [7]	Potency [8]	Potency [9]	Potency [10]	Potency [11]	Potency [12]	Potency [13]	Potency [14]	Potency [15]	Potency [16]	Potency [17]	Potency [18]	Potency [19]	Potency [20]
O=C1OC(OC(=O)c2cccnc2Nc2cccc(C(F)(F)F)c2)c2ccccc21 (stereo not given)	inactive	13.3 µM (active)	inactive	inactive	inactive	inactive	inactive	inactive	inactive	inactive	inactive	inactive	inactive	inactive	inactive	inactive	inactive	inactive	inactive	–
CO[C@@H]1[C@@H](OC(N)=O)[C@@H](O)[C@H](Oc2ccc3c(O)c(NC(=O)c4ccc(O)c(CC=C(C)C)c4)c(=O)oc3c2C)OC1(C)C	inactive	inactive	inactive	inactive	inactive	inactive	inactive	inactive	inactive	inactive	inactive	inactive	inactive	inactive	inactive	inactive	inactive	inactive	inactive	inactive
COC(=O)c1cc(C(=O)OC)cc(S(=O)(=O)O)c1	inactive	inactive	inactive	inactive	inactive	inactive	inactive	inactive	inactive	inactive	inactive	inactive	inactive	inactive	inactive	inactive	inactive	inactive	inactive	inactive
Nc1ccnc(=O)[nH]1	inactive	inactive	inactive	inactive	inactive	inactive	inactive	inactive	inactive	inactive	inactive	inactive	inactive	inactive	inactive	inactive	inactive	inactive	inactive	inactive
CCc1cccc(CC)c1N(COC)C(=O)CS(=O)(=O)O	inactive	inactive	inactive	inactive	inactive	inactive	inactive	inactive	inactive	inactive	inactive	inactive	inactive	inactive	inactive	inactive	inactive	inactive	inactive	inactive
CN1C(=O)N(C)C(O)C1O (stereo not given)	inactive	inactive	inactive	inactive	inactive	inactive	inactive	inactive	inactive	inactive	inactive	inactive	inactive	inactive	inactive	inactive	inactive	inactive	inactive	inactive
Cc1c(N=C=O)cccc1N=C=O	inactive	inactive	inactive	inactive	inactive	inactive	inactive	inactive	inactive	inactive	inactive	inactive	inactive	inactive	inactive	inactive	inactive	inactive	inactive	inactive
N=c1ccn2c(n1)O[C@H]1[C@H](O)[C@@H](CO)O[C@H]12	inactive	inactive	inactive	inactive	inactive	inactive	inactive	inactive	inactive	inactive	1.45 µM (active)	inactive	inactive	inactive	inactive	inactive	inactive	inactive	inactive	inactive
Cc1cc(N)c(S(=O)(=O)O)cc1Cl	inactive	inactive	inactive	inactive	inactive	inactive	inactive	inactive	inactive	inactive	inactive	inactive	inactive	inactive	inactive	inactive	inactive	inactive	inactive	–
CC(C(=O)O)c1ccc2c(c1)CC(=O)c1ccccc1S2 (stereo not given)	inactive	inactive	inactive	inactive	inactive	inactive	inactive	inactive	inactive	inactive	inactive	inactive	inactive	inactive	inactive	inactive	inactive	–	inactive	–
CCOC(=O)CCC(=O)OCC	inactive	inactive	inactive	inactive	inactive	inactive	inactive	inactive	inactive	inactive	inactive	inactive	inactive	inactive	inactive	inactive	–	inactive	inactive	–
CCCCCCCCCCCCSC	inactive	inactive	inactive	inactive	inactive	inactive	inactive	inactive	inactive	inactive	inactive	inactive	inactive	inactive	inactive	inactive	–	inactive	inactive	inactive
CO[Si](C)(OC)c1ccccc1	inactive	inactive	inactive	inactive	inactive	inactive	inactive	inactive	inactive	inactive	inactive	inactive	inactive	inactive	inactive	inactive	–	inactive	inactive	inactive
CCCCCCCCC=O	inactive	inactive	inactive	inactive	inactive	inactive	inactive	inactive	inactive	inactive	inactive	inactive	inactive	inactive	inactive	inactive	–	inactive	inactive	inactive
COC(=O)NN	inactive	inactive	inactive	inactive	inactive	inactive	inactive	inactive	inactive	inactive	inactive	inactive	inactive	inactive	inactive	inactive	–	inactive	inactive	inactive
